From the supplement of paper PMC10811239

What follows are compounds tested on LEGO organoid PTN (PTEN-/-; TP53-/-; NF1-/-) (assay: bioluminescence (viable cell) signal fold change after vs before treatment, normalised to DMSO (ratio); higher = more tumour cell growth / less inhibition). Details: 10 µM; treatment time 6 days.
Protocol: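 Luc2-labelled iPSC-derived glioblastoma-like organoids (LEGOs, genotypes PT = PTEN-/-;TP53-/-, PTCC = plus CDKN2A/B-/-, PTN = plus NF1-/-) were treated with 10 uM drug for 6 days (applied every other day) at 37 C. Bioluminescence imaging was done before treatment and 2 days after the last dose. BLI signals were normalised to the DMSO control on the same day and then to the pre-treatment signal (N=3).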

| SMILES | bioluminescence |
| --- | --- |
| CO/N=C(\C(=O)N[C@@H]1C(=O)N2C(C(=O)[O-])=C(C[N+]3(C)CCCC3)CS[C@H]12)c1csc(N)n1.Cl.Cl.O [Cefepime Dihydrochloride Monohydrate] | 1.59 |
| CC(=O)Nc1ccc(O)cc1 [Acetaminophen] | 0.918 |
| CCCCCOC(=O)Nc1nc(=O)n([C@@H]2O[C@H](C)[C@@H](O)[C@H]2O)cc1F [Capecitabine] | 6.04 |
| O=NN(CCCl)C(=O)NC1CCCCC1 [Lomustine] | 1.92 |
| CNS(=O)(=O)Cc1ccc2[nH]cc(CCN(C)C)c2c1.O=C(O)CCC(=O)O [Sumatriptan succinate] | 1.05 |
| CCC1(c2ccccc2)C(=O)NCNC1=O [Primidone] | 0.89 |
| Nc1ncnc2c1ncn2[C@@H]1O[C@H](CO)[C@@H](O)[C@H]1O [Adenosine] | 0.654 |
| CN1CCN(CCCN2c3ccccc3Sc3ccc(C(F)(F)F)cc32)CC1.Cl.Cl [Trifluoperazine dihydrochloride] | 1.23 |
| COc1ccc2c(c1)c(CC(=O)O)c(C)n2C(=O)c1ccc(Cl)cc1 [Indometacin] | 1.76 |
| Cl.Cc1ccsc1\C(=C\CCN1CCC[C@H](C1)C(O)=O)c1sccc1C [Tiagabine hydrochloride] | 0.83 |
| NC(=O)N1c2ccccc2CC(=O)c2ccccc21 [Oxcarbazepine] | 1.05 |
| CCOC(=O)c1ccc(C#Cc2ccc3c(c2)C(C)(C)CCS3)nc1 [Tazarotene] | 1.11 |
| Cl.CN(C)CC\C=C1\c2ccccc2C=Cc2ccccc12 [Cyclobenzaprine hydrochloride] | 3.73 |
